From PubChem BioAssay (NCATS)
Inconclusive results are not listed. The source made the active and inactive calls. Calls come from the whole dose curve; as a rule, active = well fitted inhibition curve with a large enough effect; inconclusive = small, poorly fitted or top-dose-only effect; inactive = flat fitted curve, though single readings scatter.

Experiments:
Assay in all cases: qHTS profiling for inhibitors of Plasmodium falciparum proliferation (AID 504749); note: nearly all actives have a fitted effect of over 60% in size
[1] = test system: CP252; settings: P. falciparum in erythrocytes, SYBR Green DNA, 72 h; series mostly up to 12.8 µM
In short: (§1)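 Infected RBCs, 0.3% parasitemia/2.5% Hct final; cpd 72 h, 37 C, 5% CO2; lysis buffer with saponin/triton/SYBR Green I, o/n RT dark; FI 485/535; norm. to artemisinin (0.29 uM) and DMSO.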

[2] = test system: CP256; settings: P. falciparum in erythrocytes, SYBR Green DNA, 72 h; series mostly up to 28.7 µM
In short: as §1

[3] = test system: CP260; settings: P. falciparum in erythrocytes, SYBR Green DNA, 72 h; series mostly up to 28.7 µM
In short: as §1

[4] = test system: CP265; settings: P. falciparum in erythrocytes, SYBR Green DNA, 72 h; series mostly up to 12.8 µM
In short: as §1

[5] = test system: CP266; settings: P. falciparum in erythrocytes, SYBR Green DNA, 72 h; series mostly up to 12.8 µM
In short: as §1

[6] = test system: CP268; settings: P. falciparum in erythrocytes, SYBR Green DNA, 72 h; series mostly up to 28.7 µM
In short: as §1

[7] = test system: CP269; settings: P. falciparum in erythrocytes, SYBR Green DNA, 72 h; series mostly up to 28.7 µM
In short: as §1

[8] = test system: CP286; settings: P. falciparum in erythrocytes, SYBR Green DNA, 72 h; series mostly up to 28.7 µM
In short: as §1

[9] = test system: CP291; settings: P. falciparum in erythrocytes, SYBR Green DNA, 72 h; series mostly up to 28.7 µM
In short: as §1

[10] = test system: CP297; settings: P. falciparum in erythrocytes, SYBR Green DNA, 72 h; series mostly up to 28.7 µM
In short: as §1

[11] = test system: CP305; settings: P. falciparum in erythrocytes, SYBR Green DNA, 72 h; series mostly up to 28.7 µM
In short: as §1

[12] = test system: CP315; settings: P. falciparum in erythrocytes, SYBR Green DNA, 72 h; series mostly up to 28.7 µM
In short: as §1

[13] = test system: CP325; settings: P. falciparum in erythrocytes, SYBR Green DNA, 72 h; series mostly up to 28.7 µM
In short: as §1

[14] = test system: CP329; settings: P. falciparum in erythrocytes, SYBR Green DNA, 72 h; series mostly up to 28.7 µM
In short: as §1

[15] = test system: DIV14; settings: P. falciparum in erythrocytes, SYBR Green DNA, 72 h; series mostly up to 28.7 µM
In short: as §1

[16] = test system: DIV17; settings: P. falciparum in erythrocytes, SYBR Green DNA, 72 h; series mostly up to 28.7 µM
In short: as §1

[17] = test system: DIV30; settings: P. falciparum in erythrocytes, SYBR Green DNA, 72 h; series mostly up to 28.7 µM
In short: as §1

[18] = test system: Dd2; settings: P. falciparum in erythrocytes, SYBR Green DNA, 72 h; series mostly up to 28.7 µM
In short: as §1

[19] = test system: ECU; settings: P. falciparum in erythrocytes, SYBR Green DNA, 72 h; series mostly up to 28.7 µM
In short: as §1

[20] = test system: FAB9; settings: P. falciparum in erythrocytes, SYBR Green DNA, 72 h; series mostly up to 28.7 µM
In short: as §1

[21] = test system: GB4; settings: P. falciparum in erythrocytes, SYBR Green DNA, 72 h; series mostly up to 28.7 µM
In short: as §1

[22] = test system: HB3; settings: P. falciparum in erythrocytes, SYBR Green DNA, 72 h; series mostly up to 28.7 µM
In short: as §1

[23] = test system: ICS; settings: P. falciparum in erythrocytes, SYBR Green DNA, 72 h; series mostly up to 28.7 µM
In short: as §1

[24] = test system: N140; settings: P. falciparum in erythrocytes, SYBR Green DNA, 72 h; series mostly up to 28.7 µM
In short: as §1

[25] = test system: P93_24; settings: P. falciparum in erythrocytes, SYBR Green DNA, 72 h; series mostly up to 28.7 µM
In short: as §1

[26] = test system: P94_40; settings: P. falciparum in erythrocytes, SYBR Green DNA, 72 h; series mostly up to 28.7 µM
In short: as §1

[27] = test system: PAD; settings: P. falciparum in erythrocytes, SYBR Green DNA, 72 h; series mostly up to 28.7 µM
In short: as §1

[28] = test system: PC15; settings: P. falciparum in erythrocytes, SYBR Green DNA, 72 h; series mostly up to 28.7 µM
In short: as §1

[29] = test system: PC26; settings: P. falciparum in erythrocytes, SYBR Green DNA, 72 h; series mostly up to 28.7 µM
In short: as §1

[30] = test system: PC49; settings: P. falciparum in erythrocytes, SYBR Green DNA, 72 h; series mostly up to 28.7 µM
In short: as §1

[31] = test system: SC27B; settings: P. falciparum in erythrocytes, SYBR Green DNA, 72 h; series mostly up to 28.7 µM
In short: as §1

[32] = test system: TAB109; settings: P. falciparum in erythrocytes, SYBR Green DNA, 72 h; series mostly up to 12.8 µM
In short: as §1

[33] = test system: TAB113; settings: P. falciparum in erythrocytes, SYBR Green DNA, 72 h; series mostly up to 28.7 µM
In short: as §1

[34] = test system: TAB165; settings: P. falciparum in erythrocytes, SYBR Green DNA, 72 h; series mostly up to 28.7 µM
In short: as §1

[35] = test system: W2; settings: P. falciparum in erythrocytes, SYBR Green DNA, 72 h; series mostly up to 12.8 µM
In short: as §1

Measured: Potency
Potency is the fitted concentration of half-maximal effect.

CO[C@@H](COC(N)=O)C1=C(N2CC2)C(=O)C(C)=C(N2CC2)C1=O
inactive: [30]
active: [1] 794 nM | [2] 1410 nM | [3] 1000 nM | [4] 708 nM | [5] 3790 nM | [6] 3010 nM | [7] 953 nM | [8] 1120 nM | [9] 1350 nM | [10] 1690 nM | [11] 1900 nM | [12] 3380 nM | [13] 3010 nM | [14] 1510 nM | [15] 1510 nM | [16] 1900 nM | [17] 3010 nM | [18] 891 nM | [19] 2000 nM | [20] 7940 nM | [21] 1510 nM | [22] 2000 nM | [23] 1000 nM | [24] 1260 nM | [25] 1120 nM | [26] 1120 nM | [27] 1260 nM | [28] 2820 nM | [29] 1900 nM | [31] 1260 nM | [32] 1120 nM | [33] 1260 nM | [34] 708 nM | [35] 301 nM
